Assay outcomes from PubChem.
Only some compounds are listed: those with a hit (about 4.7% of all), similar ones and a draw of the others.
ADAM10 inh – inhibitors of human ADAM10. recombinant ADAM10, EDANS/DABCYL FRET peptide cleavage, 3 h. inhibition, % at 7 µM. 370,000 compounds, 0.62% hits. AID 720582;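 active means inhibition above a per-campaign cutoff equal to the mean of compounds falling between control-based bounds plus 3 SD, cut at about 20% in these data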;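 further: 0% = DMSO wells while the 100% control is not disclosed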
Pemphigus Ab inh – inhibitors of pemphigus antibody binding to human desmoglein-3; binding (percent of control), % at 10 µM; AID 588358; P32926; DSG3-coupled beads, scFv-anti-DSG3-GFP binding, flow cytometry; hits give low values; 310,000 compounds, 0.48% hits;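 active means binding more than 3 SD below its plate's average and above zero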;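 further: hits lower antibody fragment binding to DSG3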
ADAM17 inh – ADAM17 inhibition, QFRET primary screen; recombinant ADAM17, EDANS/DABCYL FRET peptide cleavage; inhibition, % at 6.95 µM; 370,000 compounds, 0.83% hits; AID 720648;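 active means inhibition above the mean of compounds lying between control limits plus 3 SD, set per campaign, cut at about 8.5% in these data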;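 further: 0% = DMSO-only wells as the low control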
KLK7 zymogen act – activates the human kallikrein-7 zymogen; 370,000 compounds, 0.9% hits; activation, % at 7 µM; purified proKLK7, EDANS-DABCYL substrate fluorescence; 100% is mature enzyme control, 0% vehicle;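 active means activation above the mean of all tested compounds plus 3 SD, computed per campaign excluding outliers beyond control limits, cut at about 13% in these data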
rCAG RNA binder – r(CAG) repeat RNA binding | inhibition, % at 3 µM | AID 651821 | TO-PRO-1 dye displacement fluorescence | 370,000 compounds, 1.3% hits;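 active means inhibition above the plate cutoff, the mean of all test compounds on that plate plus 3 SD, cut at about 35% in these data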;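 further: 0% = DMSO alone and 100% = 100 µM mitoxantrone as full dye displacement; higher means more dye released from RNA so lower well fluorescence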
MPTP block – inhibitors of mitochondrial permeability transition pore; isolated mouse mitochondria, Ca2+ swelling absorbance, 30 min; inhibition, % at 10 µM; 360,000 compounds, 1.4% hits;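 active means inhibition of 50% or more, scaled per plate between neutral and stimulator controls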;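 further: 0% = DMSO wells given calcium and 100% = 1 mM EGTA wells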
rCAG binder conf – r(CAG) RNA repeat binding, confirmation | shares compounds with rCAG RNA binder | TO-PRO-1 dye displacement fluorescence | inhibition, % at 3 µM | 4,300 compounds, 70% hits | AID 652065;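 active means inhibition above a per-plate cutoff, the mean inhibition of sample wells plus 3 SD, cut at about 35% in these data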;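 further: loss of TO-PRO-1 fluorescence as compound displaces dye from 1x1 AA loop RNA; 0% = DMSO only wells and 100% = 100 µM mitoxantrone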
dCAG dye counter – counter-screen for rCAG RNA binders: DNA CAG dye complex inhibitors; shares compounds with rCAG RNA binder; d(CAG) DNA oligo TO-PRO-1 dye displacement, fluorescence; inhibition, % at 3 µM; 4,300 compounds, 94% hits; AID 652068;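 active means inhibition above its plate's cutoff, the mean test-well inhibition plus 3 SD, cut at about 4.8% in these data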;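 further: 0% = DNA dye mix with DMSO and 100% = 100 µM mitoxantrone; hits displace the dye from DNA and so lower well fluorescence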
An asterisk follows results filed as active.

For CCOC(=O)C1=C(Cc2ccc(Cl)cc2)C(=O)c2ccccc2C1=O the results were Pemphigus Ab inh 109 and MPTP block 40.
For COc1ccc2c(c1)c(=O)oc1cc(OC(C(=O)O)c3ccccc3)ccc12 (centres undefined) the results were ADAM10 inh inactive, Pemphigus Ab inh inconclusive, ADAM17 inh inactive, KLK7 zymogen act -71, rCAG RNA binder 52*, MPTP block 0, rCAG binder conf 41* and dCAG dye counter 10*.
Screening O=C(O)c1ccccc1-c1ccccc1C(=O)Nc1cccc(-c2nc3ccccc3o2)c1 returned ADAM10 inh 1, Pemphigus Ab inh 94, ADAM17 inh 1, KLK7 zymogen act 0, rCAG RNA binder 65*, MPTP block -1, rCAG binder conf 60* and dCAG dye counter 22*.
Screening O=C(NCCc1c[nH]c2ccccc12)OCc1cn(Cc2ccccc2Cl)nn1 returned ADAM10 inh 1, ADAM17 inh -5, KLK7 zymogen act 0 and rCAG RNA binder 5.
Screening N#C/C(=C/c1ccc(F)cc1)S(=O)(=O)c1ccccc1 returned ADAM10 inh -12, Pemphigus Ab inh 119, ADAM17 inh -1, KLK7 zymogen act 0, rCAG RNA binder 4 and MPTP block -4.
Cc1ccccc1S(=O)(=O)NC(=O)C1(C)CCN1C(=O)CC(c1ccccc1)c1ccccc1 (centres undefined) was read as ADAM10 inh -10, ADAM17 inh -1, KLK7 zymogen act 0, rCAG RNA binder 47*, MPTP block -1, rCAG binder conf 33 and dCAG dye counter 7.0*.
Screening COc1ccc(OC)c(/C=C2\Oc3cc(OCC(=O)N4CC(O)C[C@H]4C(=O)O)ccc3C2=O)c1 (some centres undefined) returned ADAM10 inh -3, Pemphigus Ab inh 103, ADAM17 inh 5, KLK7 zymogen act 0, rCAG RNA binder 42*, MPTP block 0, rCAG binder conf 33 and dCAG dye counter 5.9*.
Screening CCCS(=O)(=O)c1c(S(=O)(=O)CCC)c2c(N)cccn2c1C(=O)c1ccccc1 returned ADAM10 inh 1, Pemphigus Ab inh 68, ADAM17 inh 3, KLK7 zymogen act 0, rCAG RNA binder 43*, MPTP block -2, rCAG binder conf 25 and dCAG dye counter 10*.
`Cc1cc(C)nc(/N=C(\N)Nc2ccc(S(=O)(=O)O)cc2)n1` gave ADAM10 inh -4, ADAM17 inh -3, KLK7 zymogen act 0, rCAG RNA binder -1 and MPTP block -1.
Screening COC(=O)[C@]12C[C@H](CC(=O)N3CCCCC3)C(=O)N(Cc3ccccc3)C1=C[C@H](C(C)C)O[C@@H]2C1CC1 returned ADAM10 inh 2, ADAM17 inh 7, KLK7 zymogen act -1 and rCAG RNA binder 1.
For O=C(Cc1csc(NC(=O)Nc2cccc(Cl)c2)n1)NCc1ccccn1 the results were ADAM10 inh 6, Pemphigus Ab inh 103, ADAM17 inh -2, KLK7 zymogen act 0, rCAG RNA binder 39*, MPTP block 14, rCAG binder conf 15 and dCAG dye counter 14*.
Screening NS(=O)(=O)c1ccc(N/N=C/c2ccc(O)c(O)c2O)c([N+](=O)[O-])c1 returned ADAM10 inh 9, Pemphigus Ab inh 28, ADAM17 inh 1, KLK7 zymogen act 0, rCAG RNA binder 55*, MPTP block 7, rCAG binder conf 76* and dCAG dye counter 38*.
`N#Cc1c(N)[nH]c(=S)c(C#N)c1-c1ccccc1` gave ADAM10 inh -56, Pemphigus Ab inh 94, ADAM17 inh -12, KLK7 zymogen act -1, rCAG RNA binder 5 and MPTP block 13.
Screening O=S(=O)(CCNCc1ccccc1)NC1CCCCC1 returned ADAM10 inh -20, Pemphigus Ab inh 109, ADAM17 inh -4, KLK7 zymogen act -1, rCAG RNA binder 0 and MPTP block -1.
